According to the supplement of paper PMC6555819:

test system: VDR:RXRa (NR concentration 270 nM, RXRa partner concentration 90 nM); experiment: PBM binding z-score (relative to random genomic background probes); higher = stronger binding; sequences stand for … in GC…GCGATTGACAGCGTAGAATGAAGG
Procedure: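 Protein-binding microarray (Agilent 4x180K custom design, double-stranded 60-nt probes: 5' GC cap, 34-nt variable region, 24-nt constant primer region; full probe sequence given). Purified or IVT nuclear receptor:RXRα heterodimers (3:1 NR:RXRα, mostly 270:90 nM) or homodimers were incubated for 1 h in PBS with 2% milk and no ligand, then detected with Alexa488 antibodies. Fluorescence from o1-orientation probes (~5 replicates averaged) was converted to z-scores against 500 random hg19 background probes. Variable regions are seed direct-repeat (DR0–DR5) sites, all their single-nucleotide variants and half-site ablations.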

Sequence | PBM binding z-score
ATCTCTAGGTAACAAGTTCAGAGAAAGAGAGGAC | 2.01
GCTAGTTGGTAAGTAAAAGGTCACACACCGGTCG | 3.82
GATGCTAGGTCAGGTTGGTCAGCTAACGGGTACG | 0.88
CCGACTAGGGCAGAAAGGTTACCATACCATCCGG | 1.13
ACTATTAGTTGACTGAGGGCAACCGATACGACGC | 2.41
CAAACTAGGTCACGTAAGGTCAAAGTCGAATGAC | 7.01
ATCTCTAGGTAACCAAGTTCAGTGACTGCCGAAC | 4.15
CGTCCAAGGTCGATGCTAGGTCAGTGAAAGCATT | 2.26
CGAACTAGGTCATCCAGGAAAGTGAATACATTGA | 2.24
CAAACTAGGTCTCGAAAGGTCAAAGTCGAATGAC | 4.71
CAAACTAGATCAAGAGGTCAAAGTCCGCTTCCCG | 4.68
CCTTACGGGTAAAGGTTATAGCACGGGTGGTACG | 0.723
CTCGAAAGGTCGTACTCAGGTGAGTATACCAAAC | 3.52
TTACCAAGGTGAAGGTCTTTGATCCCTCTGTAGA | -0.00925
TCTTGTAGATCAATAGAGGTTAAGAAAGTGCGCT | 1.8
ATACCACGGTGATCGTGAGGTCGTTGATACTAAC | 1.93
TAGCCTAGGGCATGGGCCAGTATACCACGCGAAC | -0.452
ACAGAAAGGTGAGTGAAGGTAACTCAGCTGGACG | 0.368
TCTGCTAGGTCAGTTGGTCAGCTTACGAGCTGCC | 0.0848
ATCTCTAAGTAACCAAGTTCAGTGAATGCCGAAC | 2

Sequence | PBM binding z-score
CCTTACGGGTCACTGACAGGTTATAGAATTTGGA | 3.69
GGAATGAGGGCATTCGAGTTGATAGCATGGCGAT | 3.45
TCATATAGGCAAAGGTGAAAGTCGAACGATATGA | 0.976
CGAACGAGGGAATGAGTTGATAGCAAATGCCGAT | -0.28
GCATATAGGTAATACAACGTGAAAGTCCGATTGT | -0.316
GGACCGAGGGCAAAGTTGATAGCATCTGTCGACG | 0.837
GCATATAGGTAACACAAGGTGAAAGTCCGATTGT | 0.418
ATCTCTAGGTAAAAGTCCAGTGAATCCCGAGGAT | 0.00204
ACAGACAGATGAGTGAAGGTAACTCAGCTGGACG | -0.157
GATACAGGGTCAGCTAGAGGCCAGAGTCTGGAAA | 3.26
CCTTACGGGTCACGCCAGGTTATAGCATCGGAGT | 5.36
GCGACTGGGGCAAAGCAGGTGACCATAAGGTTGG | -0.478
TCTAGCTGGCCAGAGGGTCACTCAAGAGGTACGG | 1.44
TCTATTAGTTGAAGGGCAACCGCCGAGTCCGTTT | 0.974
AATACAGGGTCATCCTAGGCCAGAGTACGCACAG | 5.38
TCTGCTTGGTCAGTTGGTCAGCTAACGAGCTGCC | -0.451
CCGTCTGGGGCAAAGGTTACCATACTCAGTACGA | 1.55
CCGACTGGGGCATAGGGTTACCATAAGCCAGCCC | 0.304
CCTGACGGGTCAAGGTTATAGCACGGGTGGTACG | 2.74
TCTATTAGTTGAGGGGCAACCGACGAGTCCGTTT | 0.965
